The full list was thinned out, with hits kept by preference.
RECQ1 helicase = qHTS Assay for Inhibitors of RecQ-Like Dna Helicase 1 (RECQ1); ATP-dependent DNA helicase Q1 (Homo sapiens), P46063; RECQ1 DNA unwinding, red fluorescence kinetic read; Potency, µM (doses to about 57.3 µM), most hits filed as inhibitors; 240,000 compounds, 0.54% hits; AID 2549, 2010; also: nearly all actives have a fitted effect of over 30% in size
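50 nM RECQ1T1 preincubated 15 min with compound in Tris pH 8.0 buffer with MgCl2, DTT, Tween-20 and 2.5 ug/ml poly(dI-dC); started with 200 nM TAMRA/BHQ-2 forked duplex and 2 mM ATP. Unwinding read as fluorescence (525/598 nm), two reads 2 h apart.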
BLM inh = qHTS Assay for Inhibitors of Bloom's syndrome helicase (BLM); 350,000 compounds, 0.2% hits; Potency, µM (top dose mostly 56.1 µM), usual class: inhibitors; recombinant BLM DNA unwinding, fluorescence dequenching; also: nearly all actives have a fitted effect of over 35% in size
PKM2 activator = qHTS Assay for Activators of Human Muscle isoform 2 Pyruvate Kinase; purified PKM2, Kinase-Glo ATP luminescence, activation; response scale: 0% is enzyme alone, no compound; Potency, µM (highest dose often 57.5 µM), hits mostly activators; 260,000 compounds, 0.34% hits; AID 1631, 2009; also: nearly all actives have a fitted effect of over 55% in size
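ATP formation by purified human PK-M2, quantified via coupled luciferase luminescence after 1 h at room temperature with 0.1 mM ADP and 0.5 mM PEP final.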
APEX1 inh = qHTS Assay for Inhibitors of the Human Apurinic/apyrimidinic Endonuclease 1 (APE1); 350,000 compounds, 0.35% hits; Potency, µM (titrated, usually from 65.8 µM), actives largely listed as inhibitors; AID 2517, 2012; recombinant APE1, TAMRA/BHQ-2 abasic DNA cleavage fluorescence; also: nearly all actives have a fitted effect of over 55% in size
Target sequence (P27695 whole entry, looked up): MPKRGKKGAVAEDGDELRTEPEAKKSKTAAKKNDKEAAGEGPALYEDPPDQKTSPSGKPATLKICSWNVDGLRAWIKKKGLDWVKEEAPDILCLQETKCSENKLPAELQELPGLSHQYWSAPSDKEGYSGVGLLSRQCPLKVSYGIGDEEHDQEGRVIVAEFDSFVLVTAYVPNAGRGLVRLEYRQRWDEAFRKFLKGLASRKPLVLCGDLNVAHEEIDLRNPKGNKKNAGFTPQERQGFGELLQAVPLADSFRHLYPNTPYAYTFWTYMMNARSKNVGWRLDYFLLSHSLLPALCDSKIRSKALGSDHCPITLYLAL
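Quantitative HTS: incision of a TAMRA/BHQ-2 double-stranded substrate bearing a tetrahydrofuran abasic site by 0.75 nM APE1 raises fluorescence. Substrate 50 nM final, added after 15 min compound preincubation at room temperature; progress as third-minus-first kinetic read difference.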
KDM4E inh = qHTS Assay for Inhibitors of Human Jumonji Domain Containing 2E (JMJD2E); Lysine-specific demethylase 4E (Homo sapiens), B2RXH2; JMJD2E catalytic domain, FDH-coupled NADH fluorescence (FDH is formaldehyde dehydrogenase); Potency, µM (titrated, usually from 57.1 µM), actives largely listed as inhibitors; 230,000 compounds, 1.6% hits; active = well fitted inhibition curve with a large enough effect, not every such curve was filed as active; inconclusive = small, poorly fitted or top-dose-only effect, or another doubt; inactive = no such curve, though single readings can be large or run the other way; also: nearly all actives have a fitted effect of over 50% in size
Target sequence (B2RXH2 1-337 limits assumed): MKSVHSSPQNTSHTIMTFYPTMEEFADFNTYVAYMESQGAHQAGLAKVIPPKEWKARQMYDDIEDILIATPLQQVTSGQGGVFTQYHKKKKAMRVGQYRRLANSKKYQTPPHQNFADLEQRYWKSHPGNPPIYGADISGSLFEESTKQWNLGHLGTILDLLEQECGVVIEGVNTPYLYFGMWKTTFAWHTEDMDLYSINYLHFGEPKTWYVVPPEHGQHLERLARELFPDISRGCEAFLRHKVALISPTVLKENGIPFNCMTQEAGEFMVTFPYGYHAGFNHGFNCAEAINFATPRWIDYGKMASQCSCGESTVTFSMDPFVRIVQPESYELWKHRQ
Of the large screens only hits and unclear results are named; the others gave an inactive call; ! = a repeat was not active. Unless noted, calls follow the shape of the dose curve; as a rule, active = well fitted curve in the direction sought with a large enough effect; inconclusive = small, poorly fitted or top-dose-only effect, or another doubt; inactive = no such curve, though single readings can be large; an effect the other way counts as inactive or inconclusive.

CC1=CC(=O)C2=C(C)CC[C@H]3[C@H](C)C(=O)O[C@@H]3C12 (stereo partly drawn)	none (no result: PKM2 activator, KDM4E inh)
O=C(CSc1nc(-c2ccc(F)cc2)nc2c1Cc1ccccc1O2)Nc1cccc(C(=O)O)c1	RECQ1 helicase inconclusive, BLM inh inconclusive, PKM2 activator inconclusive, APEX1 inh 2.99µM
COc1ccccc1NC(=O)Cn1c(O)c(N=NC(=O)c2ccccc2O)c2ccccc21	BLM inh 18µM
CC(=O)Nc1nonc1-c1nnc(SCc2ccccc2Cl)n1C	none (no result: RECQ1 helicase, PKM2 activator, APEX1 inh, KDM4E inh)
CCCCCCCC/C=C\CCCCCCCC(=O)NCCc1ccc(O)c(O)c1	APEX1 inh inconclusive, KDM4E inh 20µM! (no result: PKM2 activator)
CCOC(=O)c1c(-c2ccc(C)o2)csc1NC(=O)CSc1nnnn1-c1ccccc1	PKM2 activator 7.94µM
CC(=O)OC[C@@H]1O[C@H](C/C=N\O[C@@H](C)c2cn([C@H](CO)Cc3ccccc3)nn2)C=C[C@@H]1OC(C)=O	none (no result: PKM2 activator, KDM4E inh)
Cc1cccc(CNc2ncnc3ccc(-c4ccc(C(=O)N(C)C)cc4)cc23)c1	KDM4E inh inconclusive (no result: PKM2 activator)
Cc1ccc(CNC(=O)Cn2ccc3cc(S(=O)(=O)N4CCCC4)ccc32)o1	PKM2 activator 16µM (no result: RECQ1 helicase, KDM4E inh)
O=C1C[C@H](c2ccccc2)Oc2cc(O)cc(O)c21	none (no result: PKM2 activator)
CCCCNC(=O)c1ccc2nc(-c3ccco3)c(-c3ccco3)nc2c1	BLM inh 15.8µM, KDM4E inh inconclusive
CSc1nc(SCCO)c2sc3nc(-c4ccco4)c4c(c3c2n1)CC(C)(C)OC4	RECQ1 helicase 12.6µM, BLM inh 12.6µM, APEX1 inh inconclusive, KDM4E inh inconclusive
CCCNC(=O)c1ccc2nc(-c3ccccc3)c(-c3ccccc3)nc2c1	KDM4E inh inconclusive
CSc1ccc(CNC(=O)Cn2ccc3cc(S(=O)(=O)N4CCCC4)ccc32)cc1	none (no result: RECQ1 helicase, PKM2 activator, APEX1 inh, KDM4E inh)
CCOC(=O)c1cccnc1SCC(=O)Nc1ccc(C)cc1C	none (no result: RECQ1 helicase, PKM2 activator, APEX1 inh, KDM4E inh)
COc1ccc(CCNC(=O)Cn2cc(S(=O)(=O)Cc3ccccc3F)c3ccccc32)cc1OC	none (no result: RECQ1 helicase, PKM2 activator, APEX1 inh, KDM4E inh)
Nc1[nH]n2c(=O)cc(-c3ccccc3)nc2c1N=Nc1ccc(S(N)(=O)=O)cc1	APEX1 inh 8.9µM
Cc1ccc(/C=C2/NC(=O)N(Cc3ccccc3)C2=O)o1	PKM2 activator inconclusive, APEX1 inh inconclusive, KDM4E inh 11µM
O=C(Oc1ccccc1)n1c(=S)oc2ccccc21	none
CCn1nc(C)c(CCN(C)C(=O)Nc2cc(C)cc(C)c2)c1C	none (no result: RECQ1 helicase, PKM2 activator, APEX1 inh, KDM4E inh)
CN=c1scc(-c2ccc(F)cc2)n1/N=C/c1ccc(O)c(O)c1	RECQ1 helicase inconclusive, APEX1 inh inconclusive, KDM4E inh 28.2µM
Nc1ccc(O)c2c1C(=O)c1ccccc1C2=O	BLM inh 14µM
Cc1ccccc1NC(=S)N/N=C/c1ccc(O)cc1O	KDM4E inh 14.1µM
COC(=O)C1=C[C@@H](C(=O)OC)[C@@H]2C3=C(C(=O)[C@@]2(C)NC(=O)c2ccccc2)[C@H](C)[C@@H]2C(=O)N(c4ccccc4)C(=O)[C@@H]2[C@@H]3C1	none (no result: PKM2 activator, KDM4E inh)
COc1ccc(C2CC(=O)Oc3c(C(CCN4CCOCC4)c4ccc5c(c4)OCO5)c(OC)cc(OC)c32)cc1 (stereo not drawn)	none (no result: PKM2 activator, KDM4E inh)
O=C(CCCOc1ccc(Cl)cc1Cl)Nc1ccccn1	none
O=[N+]([O-])c1ccccc1-c1ccc(C(=S)N2CCCC2)o1	KDM4E inh 25.1µM
Cc1c(C(=O)Nc2cccc(C(F)(F)F)c2)oc2ccc3c(c12)C(=O)CC(C)(C)O3	none (no result: RECQ1 helicase, PKM2 activator, APEX1 inh, KDM4E inh)
NC(=O)CC(NC(=O)Cc1ccc(Br)cc1)c1ccc(NCCc2ccccc2F)c([N+](=O)[O-])c1 (stereo not drawn)	PKM2 activator 1.6µM
CC(C)CC(=O)NC(=S)Nc1cc(C(F)(F)F)ccc1N1CCOCC1	none
C[C@]12C=CC(=O)N[C@@H]1CC[C@@H]1C2CC[C@]2(C)C(C(=O)Nc3cc(C(F)(F)F)ccc3C(F)(F)F)CC[C@@H]12 (stereo partly drawn)	none (no result: RECQ1 helicase, PKM2 activator, APEX1 inh, KDM4E inh)
CCCC/C=C/[C@H](c1ccccc1)[C@H](CO)Cc1ccccc1	none (no result: PKM2 activator, KDM4E inh)
O=S(=O)(/N=S1/CC=CCN1S(=O)(=O)c1ccccc1)c1ccccc1 (stereo not drawn)	KDM4E inh 28µM
CCC(/C=C1\Sc2ccc(OC)cc2N1CC)=C\c1sc2ccc(OC)cc2[n+]1CCCS(=O)(=O)[O-]	APEX1 inh inconclusive
COC(=O)CCCC1=CC2=CC(=O)C(C)(OC(=O)c3cccs3)C(=O)C2=CN1CCc1c[nH]c2ccccc12 (stereo not drawn)	KDM4E inh 5.6µM!
C[C@@H]1O[C@H](O[C@@H]2C(O)[C@H](O)[C@@H](CO)O[C@H]2Oc2cc(O)c3c(=O)cc(-c4ccc(O)cc4)oc3c2)[C@H](O)[C@H](O)[C@H]1O (stereo partly drawn)	none (no result: PKM2 activator, KDM4E inh)
O=CN/N=C/c1c(O)ccc2ccccc12	KDM4E inh 11µM
CC1(OC(=O)CCc2ccccc2)C(=O)C=C2C=C(c3ccc(C#N)cc3)N(CCc3c[nH]c4ccccc34)C=C2C1=O (stereo not drawn)	KDM4E inh 16µM!
CCc1ccccc1-n1c(-c2ccncc2)n[nH]c1=S	APEX1 inh 31.6µM
CCOc1ccc(C2C3=C(CCCC3=O)Nc3ccc4ncccc4c32)cc1 (stereo not drawn)	KDM4E inh inconclusive
CCN(CC)c1ccc(/C=N/NC(=O)c2ccc(O)cc2)cc1	APEX1 inh inconclusive, KDM4E inh inconclusive
CCCNC(=O)OC[C@@H]1O[C@H](CCO/N=C(\C)CCN2CCc3nc(CC)c(CC)cc3C2)C=C[C@@H]1Oc1ccc(OC)cc1	none (no result: PKM2 activator, KDM4E inh)
O=C(Nc1ccccc1)c1ccc2nc(-c3ccco3)c(-c3ccco3)nc2c1	BLM inh 31.6µM, KDM4E inh inconclusive
COc1ccccc1CNc1ccnc(-c2ccc(N(C)C)cc2)n1	none (no result: PKM2 activator, KDM4E inh)
Oc1cc(O)c2c(c1)O[C@H](c1ccc(O)c(O)c1)[C@@H](O)C2	RECQ1 helicase inconclusive, APEX1 inh 11.2µM!, KDM4E inh 25.1µM
CCOC(=O)COc1ccc(C)cc1C(=O)c1ccn2nc(-c3ccc(Cl)cc3)cc2n1	none (no result: RECQ1 helicase, PKM2 activator, APEX1 inh, KDM4E inh)
CC1(OC(=O)CCc2ccccc2)C(=O)C=C2C=C(c3ccc(C#N)cc3)N(C3CCCCC3)C=C2C1=O (stereo not drawn)	KDM4E inh 28µM!

Source: PubChem BioAssay (National Center for Advancing Translational Sciences (NCATS))
